Measured values taken from PubChem BioAssay AID425 (Sanford-Burnham Center for Chemical Genomics, 2006).
“And” between values parts separate entries of the source, which are not always exact repeats. Equal entries are not always repeated. About 190 (0.17%) of roughly 110,000 compounds were called active. Many of the other results were omitted from the sample, so actives are more common in it than they were. Measured potencies and affinities stand elsewhere. Values without a mark were called inactive. Rule as the data show it: active = inhibition above about 50%; inactive = the rest.

These molecules were tested against Dual specificity protein phosphatase 6 (Rattus norvegicus) (UniProt Q64346) (assay: MKP-3 phosphatase inhibitors, primary screen, biochemical, rat enzyme, in vitro (AID 425;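 also: plate controls were vehicle for no effect and reference inhibitor for full effect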)). Details: recombinant MKP-3 phosphatase activity, fluorescence; at 20 µM; active compounds read high.
Sequence of Dual specificity protein phosphatase 6 (Rattus norvegicus) (Q64346 whole entry, looked up): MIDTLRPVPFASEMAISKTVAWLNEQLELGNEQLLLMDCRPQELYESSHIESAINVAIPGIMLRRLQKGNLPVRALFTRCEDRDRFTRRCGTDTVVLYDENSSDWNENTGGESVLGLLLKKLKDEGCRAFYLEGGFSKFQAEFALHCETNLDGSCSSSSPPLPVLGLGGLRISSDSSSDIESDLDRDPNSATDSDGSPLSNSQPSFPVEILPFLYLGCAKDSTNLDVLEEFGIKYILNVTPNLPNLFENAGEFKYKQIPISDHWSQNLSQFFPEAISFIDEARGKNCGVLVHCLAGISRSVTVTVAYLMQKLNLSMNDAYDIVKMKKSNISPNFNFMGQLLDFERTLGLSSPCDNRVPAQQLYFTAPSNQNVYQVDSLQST

Row | Structure (SMILES) | inhibition
1 | O=C(NCCNc1ccc(Cl)cc1[N+](=O)[O-])c1ccccc1Cl | 1.9%
2 | CCNc1nc(NS(=O)(=O)c2ccc(C)cc2)nc(SC)n1 | 0.7%
3 | O=C1C(=O)c2ccccc2C(Cl)=C1Cl | 23%
4 | CCN(CC)CC(=O)Nc1c(Br)ccc2c1OCO2 | -11.8%
5 | O=C(O)c1ccc(CN2CCOCC2)cc1 | 1.1%
6 | O=c1[nH]c(=O)n(-c2ccccc2Cl)c(O)c1C=C1C=CC=N1 | 3.3%
7 | O=C(COc1ccccc1[N+](=O)[O-])Nc1ccc(-c2nc3ncccc3o2)cc1 | 16%
8 | CC(=O)NC1=C(Cl)C(=O)c2ccccc2C1=O | 106% (active)
9 | COc1cc(/C=C2\SC(=Nc3ccc(C)c(Cl)c3)NC2=O)ccc1O | 3.3%
10 | O=C(CSc1nc(O)c(Cc2ccccc2)c(=O)n1-c1ccccc1)N1CCOCC1 | 3%
11 | O=C(O)c1ccc(NC(=O)c2cc3cc(Br)ccc3oc2=O)cc1 | 3.5%
12 | COc1ccccc1N1C(=O)C(=Cc2cccn2C)C(=O)NC1=S | 93.6% (active)
13 | CC(C)CSc1nc2c(c(=O)[nH]c(=O)n2C)n1CC(O)COc1cccc2ccccc12 (configuration not stated) | -2.5%
14 | CCOC(=O)C1(C)NC(c2cc(OC)c(OC)c(OC)c2)C2C(=O)N(CC)C(=O)C21 (configuration not stated) | 4.9%
15 | Cc1cc(C)n(C(=O)CNC(=O)c2ccco2)n1 | 1.1% and -4%
16 | COc1ccc(CN2C(=O)C(O)(CC(=O)c3c(C)n[nH]c3C)c3ccccc32)cc1OC (configuration not stated) | -1.9%
17 | CCCOc1ccc(C(=O)Nc2ccc(C)cc2[N+](=O)[O-])cc1 | 2.7%
18 | CC(C)OC1=C(Cl)C(=O)c2ccccc2C1=O | 5.3%
19 | CCc1nnc(NC(=O)C2CC(=O)N(c3ccc(C)cc3)C2)s1 (configuration not stated) | -9.9%
20 | O=C(CN1CCCCCC1)Nc1cccc2c1OCO2 | 0.2% and -9.3%
21 | CCn1c(N)nc2c1c(=O)n(C)c(=O)n2C | -1.5%
22 | O=C(Nc1ccc(Nc2ccccc2)cc1)c1cccc(F)c1 | -0.3%
23 | FC(F)(F)c1ccc2nnc(-c3cccc(Cl)c3Cl)n2c1 | 5.1%
24 | COc1ccc(S(=O)(=O)/N=C2\C=C(Br)C(=O)c3ccccc32)cc1 | 97.9% (active)
25 | COc1ccc(C(=O)c2no[n+]([O-])c2C(=O)c2ccc(OC)cc2)cc1 | -8.8%

Row | Structure (SMILES) | inhibition
26 | c1ccc(Cn2ncc3c(N4CCN(c5ccccn5)CC4)ncnc32)cc1 | 6.4%
27 | O=C1N=C(N=Nc2c(O)[nH]c3ccccc23)S/C1=C/c1ccc(Br)cc1 | 53.2% (active)
28 | Cc1ccc(-n2[nH]c(=O)c(/C=c3/c(C)c(C#N)c4nc5ccccc5n4c3=O)c2O)cc1C | 66.8% (active)
29 | O=c1[nH]c2c(n(C3CCCCC3)c1=O)CCC2 | -11.2%
30 | Cc1ccc(C=C2C(=O)NC(=S)N(c3ccccc3Cl)C2=O)o1 | 11.8%
31 | CC1=C/C(=N\OC2=C(O/N=C3/C=CC(=O)C(C)=C3)C(=O)c3ccccc3C2=O)C=CC1=O | 42.8%
32 | NC(=O)c1ccccc1NC(=O)c1ccc(Cl)cc1[N+](=O)[O-] | -1.7%
33 | Cc1cc(/C=C2\C(=O)NC(=S)N(c3cccc(Cl)c3)C2=O)c(C)n1C | -0.4%
34 | O=C1NC(=S)N(c2ccc(F)cc2)C(=O)/C1=C/c1ccc(F)cc1 | -0.1%
35 | CCOC(=O)c1ccc(NC(=O)CN(c2ccccc2OC)S(=O)(=O)c2ccccc2)cc1 | -2.1%
36 | COc1cc(F)ccc1S(=O)(=O)N1CCCCCC1 | -0.1%
37 | CC(=O)Nc1ccc(N=Cc2ccc([N+](=O)[O-])s2)cc1 | 1.2%
38 | O=C(Nc1ccc(-c2nc3ccccc3[nH]2)cc1)c1ccc(Br)o1 | 8.1%
39 | CN=C(Nc1ccc(F)cc1)SC1CC(=O)N(c2ccccc2F)C1=O (configuration not stated) | 1.3%
40 | CCOc1ccc(N2C(=O)NC(=O)/C(=C\c3ccc(I)o3)C2=O)cc1 | 5.3%
41 | O=S(=O)(Nc1ncnc2c1oc1ccccc12)c1ccc(Cl)s1 | -12.5%
42 | CCn1c(SCC(=O)N/N=C/C=C/c2ccccc2)nc2ccccc21 | 1.5%
43 | Cc1c(CCC(=O)O)c(=O)oc2cc3occ(-c4ccc(F)cc4)c3cc12 | 8.5%
44 | Cc1ccc(-n2ncc(C(=O)N3CCc4ccccc4C3)c2NC(=O)c2ccco2)cc1C | -7.8%
45 | O=C(O)C1Nc2c(C(=O)N3CCCC3)cccc2C2C=CCC12 (configuration not stated) | 5%
46 | COC(=O)c1c(NC(=O)c2c(C)noc2C)sc2c1CCCCCC2 | -8.3%
47 | Cc1ccc(-c2[nH]n3c(=O)cc(-c4ccc([N+](=O)[O-])cc4)nc3c2C)cc1 | -3.9%
48 | CCC1=NN2C(=N)/C(=C/c3ccc(OCCOc4cccc(OC)c4)cc3)C(=O)N=C2S1 | -1.7%
49 | COc1ccc(-c2cc3ccccc3n2CC(O)CN2CCN(CCO)CC2)cc1 (configuration not stated) | -0.9%
50 | CC(=O)CC(=O)Nc1ccc(C)c(Cl)c1 | -2.2%

Row | Structure (SMILES) | inhibition
51 | O=C(CCNS(=O)(=O)c1ccccc1[N+](=O)[O-])Nc1ccc(I)cc1 | 2%
52 | O=C1C=CC(=NS(=O)(=O)c2ccccc2)c2ccccc21 | 68.4% (active)
53 | Cc1ccc(C2CC(C(F)(F)F)n3nc(C(=O)N(Cc4ccccc4)Cc4ccccc4)cc3N2)cc1 (configuration not stated) | 3.9%
54 | Cc1ccc(S(=O)(=O)N2CCN(Cc3ccccc3[N+](=O)[O-])CC2)cc1 | 3.5%
55 | CCOC(=O)c1sc2ncn(C(C)C(=O)OC)c(=O)c2c1C (configuration not stated) | -14.1%
56 | O=C(O)COc1ccc(N2C(=O)c3c(Cl)c(Cl)c(Cl)c(Cl)c3C2=O)cc1 | 2.1%
57 | Cc1ccc(-c2nc(NC(=O)CSc3nnc(C)s3)ns2)cc1 | 6.1%
58 | CC(C)CCNC(=O)Cn1cc2c(n1)CCCCC2 | -5.2%
59 | O=C1/C(=C/c2ccco2)N2CCC1CC2 | -0.8%
60 | COc1ccc(N(CC(=O)NCC2CCCO2)S(=O)(=O)c2c(C)noc2C)cc1 (configuration not stated) | -8.1%
61 | CC1=CC(=O)C=C/C1=N/OC1=C(O/N=C2/C=CC(=O)C=C2C)C(=O)c2ccccc2C1=O | 66% (active)
62 | CCCOc1cccc(C(=O)Nc2ccc(Br)cc2C(=O)O)c1 | 2.6%
63 | CCc1ccc(N2C(=O)/C(=C/c3ccc(I)o3)C(=O)NC2=S)cc1 | 104% (active)
64 | Cc1ccc(S(=O)(=O)/N=C2\C=C(Sc3ncn[nH]3)C(=O)c3ccccc32)cc1 | 98.1% (active)
65 | COc1ccc(/C=C/C(=O)NCC(C)NC(=O)/C=C/c2ccc(OC)c(OC)c2)cc1OC (configuration not stated) | 1.7%
66 | COc1ccc(NC(=O)/C(=C\c2ccco2)NC(=O)c2ccco2)cc1 | 4.4%
67 | O=C(CN1C(=O)/C(=C/c2ccccc2)SC1=S)Nc1cccc(Br)c1 | 2.3%
68 | O=C1NC(=O)N(c2ccccc2)C(=O)/C1=C\c1ccc(Br)o1 | 8.3%
69 | O=C(O)c1cccc(N2C(=O)CCC2=O)c1 | -5.5%
70 | Cc1nn(-c2ccccc2)c(C)c1Sc1ccc(Cl)cc1 | 74.7% (active)
71 | O=C(CSc1nc2ccc(N3C(=O)c4ccccc4C3=O)cc2s1)Nc1cccc([N+](=O)[O-])c1 | 14.1%
72 | CCC1=NN2C(=N)/C(=C/c3ccc(OC)c(OC)c3)C(=O)N=C2S1 | -3.5%
73 | Cc1c(C(=O)O)cccc1-n1c(C)ccc1C | 25.2%
74 | Cn1cccc1/C=C1/C(=O)NC(=S)N(c2cccc(Cl)c2)C1=O | 60.6% (active)
75 | COc1ccc2nc(SCC(=O)Nc3ccccc3)[nH]c2c1 | -2.1%

Row | Structure (SMILES) | inhibition
76 | Cn1c(-c2ccccn2)nc2ccccc21 | 1.2%
77 | Oc1ccc(N=Cc2cc(Br)cc(Br)c2O)cc1 | 9.6%
78 | CC(=O)N(C1=C(Cl)C(=O)c2ccccc2C1=O)c1ccc(Br)cc1 | 21.1%
79 | CC(=O)Nc1ccc(S(=O)(=O)/N=C2\C=CC(=O)c3ccccc32)cc1 | 111% (active)
80 | CCOc1ccc(N(CC(=O)NCc2ccc(Cl)cc2)S(=O)(=O)c2ccc(Br)cc2)cc1 | 54.4% (active)
81 | Cc1ccc(-c2ccc(C=C3C(=O)N(C)C(=O)N(C)C3=O)o2)cc1[N+](=O)[O-] | -5.2%
82 | O=C(NCCN1CCOCC1)c1cccc(S(=O)(=O)N2CCCCCC2)c1 | -10.5%
83 | O=C(CCCC(=O)OCC(F)(F)C(F)F)Nc1ccc(F)cc1F | -2.5%
84 | O=C(Nc1ccc(-c2nc3ccccc3[nH]2)cc1)c1ccc(Cl)c(Cl)c1 | 51.8% (active)
85 | CCCCCC1NC(=O)NC1CCCCCC(=O)O (configuration not stated) | -4.9%
86 | O=c1/c(=C/c2ccc(-c3ccccc3[N+](=O)[O-])o2)sc2nc3cc(Br)cnc3n12 | 0.3%
87 | Cc1cccc(C=Nc2ccccc2O)c1O | -0.6%
88 | COc1ccc(OC)c(N2C(=O)NC(=O)C(=Cc3ccc(C)o3)C2=O)c1 | 3.8%
89 | COc1ccc(C2NC(=S)NC(C)=C2C(=O)Nc2ccccc2)c(OC)c1 (configuration not stated) | 1.7%
90 | O=C(c1ccccc1)c1cc(Cl)ccc1N=Cc1ccc([N+](=O)[O-])s1 | 0.8%
91 | Cc1ccc(OCCOc2ccc(C=O)cc2)cc1C | 1.6%
92 | O=C(CCC1CCCC1)Nc1cccc(F)c1 | -0.4%
93 | COc1cccc(C2C(C(=O)Nc3ccccc3)=C(C)N=C3SCC(=O)N32)c1 (configuration not stated) | 3.3%
94 | Oc1oc(-c2ccccc2)nc1C=Nc1ccc(Cl)c2cccnc12 | 3.9%
95 | Cc1cc(C)n(C(=O)Nc2ccccc2)n1 | 4.3%
96 | COc1cccc(N2C(=O)/C(=C/c3ccccc3[N+](=O)[O-])SC2=S)c1 | 3%
97 | O=c1c2ccccc2nc(-c2ccco2)n1-c1cccc2ccccc12 | 2.8%
